Cav32 inh: blocks human Cav3.2 T-type calcium channel; B-score at 10 µM; AID 449739; Cav3.2-expressing cells, Fluo-4 calcium fluorescence FDSS; active compounds read low; O95180; 100,000 tested, 4% active;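 active = single-dose well whose peak fluorescence ratio is a statistical outlier from its plate by either plate-standardised score or position-corrected B-score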
CYP2C9 act: increases human cytochrome P450 2C9 activity; 96,000 tested, 1.4% active; AID 1024; activation factor at 5 µM; recombinant CYP2C9, luciferin-H conversion, luminescence; active compounds read high; factor 1 = untreated enzyme, 0 = blocked;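 active = activation factor of 2 or more for CYP2C9 at a 5 µM dose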;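 also: 0 = sulfaphenazole-blocked wells and 1 = vehicle-only wells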
CYP2C19 act: cytochrome P450 2C19 (human) activation. P33261. recombinant CYP2C19, luciferin-H EGE luminescence; active compounds read high; 0 = fully inhibited enzyme, 1 = untreated enzyme. activation factor at 5 µM. 96,000 tested, under 10 active;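 active = activation factor of at least 2 at 5 µM in the primary screen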;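 also: 0 = wells with 2.5 mM tranylcypromine and 1 = vehicle-only wells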
Target sequence (P33261 whole entry, looked up): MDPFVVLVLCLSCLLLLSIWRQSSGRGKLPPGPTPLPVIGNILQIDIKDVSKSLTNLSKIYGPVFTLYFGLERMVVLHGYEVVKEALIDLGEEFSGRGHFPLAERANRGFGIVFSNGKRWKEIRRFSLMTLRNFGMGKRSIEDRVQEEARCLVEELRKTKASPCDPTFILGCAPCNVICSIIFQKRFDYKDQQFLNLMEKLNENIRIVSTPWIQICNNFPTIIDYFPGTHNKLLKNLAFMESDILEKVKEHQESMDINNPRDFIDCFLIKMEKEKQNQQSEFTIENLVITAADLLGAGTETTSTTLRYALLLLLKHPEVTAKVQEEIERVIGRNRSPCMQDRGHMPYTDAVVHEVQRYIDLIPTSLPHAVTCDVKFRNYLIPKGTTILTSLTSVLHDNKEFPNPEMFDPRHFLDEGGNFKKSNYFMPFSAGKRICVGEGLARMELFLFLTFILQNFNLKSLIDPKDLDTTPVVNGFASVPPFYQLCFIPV
CYP2C19 inhib: inhibitors of human CYP2C19 | 96,000 tested, 21% active | CYP2C19 Supersomes, luciferin-H EGE luminescence, 30 min | inhibition, % at 5 µM;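 active = CYP2C19 inhibition above a set limit at 5 µM in the primary screen, cut at about 50% in these data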;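 also: plate controls were negative control wells for no effect and 2.5 mM tranylcypromine positive control for full effect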
CYP2C9 inh: inhibitors of human CYP2C9; 96,000 tested, 20% active; CYP2C9 Supersomes, luciferin-H conversion, luminescence; P11712; inhibition, % at 5 µM;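 active = blocking of liver enzyme CYP2C9 beyond about 50% at 5 µM, limit read from the data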
* hit, by the source's call. A selection: hits, their analogues and other compounds. The true share with any hit is near 27%.

Results for CC1Cc2ccccc2N1C(=O)CCS(=O)(=O)c1cccc2nonc12 (stereo not drawn) ?
Cav32 inh: 2; CYP2C9 act: 1.6; CYP2C19 act: 0.9; CYP2C19 inhib: 14.8; CYP2C9 inh: -64.1

What do the screens show for `N#Cc1c(-n2ccnc2)cccc1-n1ccnc1`?
Cav32 inh: 0.778; CYP2C9 act: 0.1; CYP2C19 act: 0.2; CYP2C19 inhib: 80.7*; CYP2C9 inh: 94.5*

Results for COc1ccc(C)cc1NC(=O)c1ccc(S(=O)(=O)N2CCOCC2)cc1 ?
Cav32 inh: 0.264; CYP2C9 act: 3.6*; CYP2C19 act: 1; CYP2C19 inhib: 4.8; CYP2C9 inh: -264.4

How did O=C1C2C3CCC(C3NCc3ccccc3)C2C(=O)N1Cc1ccccc1 (stereo not drawn) do in these assays?
Cav32 inh: -2.56; CYP2C9 act: 0.8; CYP2C19 act: 0.7; CYP2C19 inhib: 33.2; CYP2C9 inh: 23.5

How did CSc1nsc(SCC(=O)N2CCN(c3ccccc3)CC2)n1 do in these assays?
Cav32 inh: -1.52; CYP2C9 act: 0.2; CYP2C19 act: 0.3; CYP2C19 inhib: 73.4*; CYP2C9 inh: 75.8*

Results for C=C1CCN([C@H](C(=O)NCc2ccc(OC)cc2)C(C)C)S(=O)(=O)c2ccccc21 ?
Cav32 inh: 1.02

Results for COc1cnn(-c2cc(Oc3ccc(C)cc3)ncn2)c(=O)c1Cl ?
Cav32 inh: 0.417; CYP2C9 act: 0.9; CYP2C19 act: 0.3; CYP2C19 inhib: 74.0*; CYP2C9 inh: 6.9

Results for CC(C)C1N(S(=O)(=O)c2ccccc2)CCN1S(=O)(=O)c1ccccc1 ?
Cav32 inh: -0.995; CYP2C9 act: 0; CYP2C19 act: 0; CYP2C19 inhib: 100.0*; CYP2C9 inh: 99.5*

How did CC1=C(C(=O)OCc2ccccc2)C(c2ccc(C)o2)C2=C(CCCC2=O)N1 (stereo not drawn) do in these assays?
Cav32 inh: -3.33; CYP2C9 act: 0.3; CYP2C19 act: 0.3; CYP2C19 inhib: 69.1*; CYP2C9 inh: 69.5*

What do the screens show for `CCOC(=O)c1ccc(NC(=O)C(=O)NCc2ccncc2)cc1`?
Cav32 inh: 0.683; CYP2C9 act: 0.5; CYP2C19 act: 0.6; CYP2C19 inhib: 42.2; CYP2C9 inh: 50.8*

Results for CCCN(CCC)S(=O)(=O)c1ccc(C(=O)N2CCCc3ccccc32)cc1 ?
Cav32 inh: 0.245; CYP2C9 act: 0.1; CYP2C19 act: 0.8; CYP2C19 inhib: 20.7; CYP2C9 inh: 85.8*

Results for Cc1cc(N2CCN(c3nnnn3-c3ccccc3)CC2)n2ncnc2n1 ?
Cav32 inh: 0.423; CYP2C9 act: 0.7; CYP2C19 act: 0.3; CYP2C19 inhib: 65.6*; CYP2C9 inh: 30.7

Results for Cc1cc(/C=C2\SC(=Nc3ccc(F)cc3)NC2=O)c(C)n1-c1ccc(S(N)(=O)=O)cc1 ?
Cav32 inh: -1.05; CYP2C9 act: 0.6; CYP2C19 act: 0.8; CYP2C19 inhib: 16.8; CYP2C9 inh: 41.3

What do the screens show for `CCn1c2ccccc2c2nnc(SCC(=O)NCCOC)nc21`?
Cav32 inh: 0.4; CYP2C9 act: 1; CYP2C19 act: 0.4; CYP2C19 inhib: 55.2*; CYP2C9 inh: -4.3

How did COc1cccc(/C=N/NC(=O)CC(=O)NCCc2ccc(OC)c(OC)c2)c1 do in these assays?
Cav32 inh: -0.0733; CYP2C9 act: 1.3; CYP2C19 act: 0.7; CYP2C19 inhib: 30.9; CYP2C9 inh: -32.1

How did COc1ccc(S(=O)(=O)Nc2ccc(S(=O)(=O)Nc3ccc(F)cc3)cc2)cc1C do in these assays?
Cav32 inh: -6.85*

What do the screens show for `CCOC(=O)c1ccc(NC(=O)c2nccnc2C(=O)O)cc1`?
Cav32 inh: 0.0517; CYP2C9 act: 1.3; CYP2C19 act: 1.1; CYP2C19 inhib: -10.9; CYP2C9 inh: -29.7

How did CCOC(=O)c1c(-c2cccc([N+](=O)[O-])c2)csc1NC(=O)CCCOc1ccccc1OC do in these assays?
Cav32 inh: -4.79*

Results for CCc1ccc(OCC(=O)Nc2ncc3c(n2)CC(C)(C)CC3=O)cc1 ?
Cav32 inh: 0.87; CYP2C9 act: 1.1; CYP2C19 act: 0.9; CYP2C19 inhib: 5.6; CYP2C9 inh: -5.7

How did CCC(C)NS(=O)(=O)c1ccc(OCC(=O)Nc2ccc3c(c2)OCO3)cc1 (stereo not drawn) do in these assays?
Cav32 inh: 0.231; CYP2C9 act: 0.7; CYP2C19 act: 0.8; CYP2C19 inhib: 17.0; CYP2C9 inh: 31.0

Results for O=C(O)c1ccc(-c2ccccc2Cl)o1 ?
Cav32 inh: 0.587

How did Cc1ccc(C(=O)CN2/C(=C(\O)c3ccccc3)C(=O)c3ccccc3S2(=O)=O)c(C)c1 do in these assays?
Cav32 inh: -5.88*; CYP2C9 act: 0.3; CYP2C19 act: 0.8; CYP2C19 inhib: 20.4; CYP2C9 inh: 69.3*

How did Cc1ccc(SC(C)c2nc(-c3cccnc3)no2)cc1 (stereo not drawn) do in these assays?
Cav32 inh: 0.0441; CYP2C9 act: 0.2; CYP2C19 act: 0.3; CYP2C19 inhib: 67.2*; CYP2C9 inh: 82.0*

Results for O=C(OCCCN1C(=O)c2ccccc2C1=O)c1ccco1 ?
Cav32 inh: -0.634; CYP2C9 act: 0.4; CYP2C19 act: 0.5; CYP2C19 inhib: 54.4*; CYP2C9 inh: 61.6*

How did Cc1ccccc1NC(=S)NN1CCN(C)CC1 do in these assays?
Cav32 inh: -0.0383; CYP2C9 act: 0.9; CYP2C19 act: 1; CYP2C19 inhib: -1.0; CYP2C9 inh: 6.3

What do the screens show for `O=C(CN1C(=O)NC2(CCCCCC2)C1=O)c1ccc2c(c1)OCCO2`?
Cav32 inh: 0.101; CYP2C9 act: 0.6; CYP2C19 act: 0.9; CYP2C19 inhib: 14.5; CYP2C9 inh: 40.6

Results for CCOC(=O)c1c(NC(=O)c2ccccc2Br)sc2c1CCc1ccccc1-2 ?
Cav32 inh: 0.833; CYP2C9 act: 0.8; CYP2C19 act: 0.9; CYP2C19 inhib: 7.5; CYP2C9 inh: 24.3

What do the screens show for `O=C(NCc1cccs1)c1nc2c(nnn2Cc2ccc(F)cc2)c(=O)[nH]1`?
Cav32 inh: -1.88

How did O=C(CCSc1nnc(-c2ccncc2)o1)Nc1ccccc1 do in these assays?
Cav32 inh: 1; CYP2C9 act: 0.2; CYP2C19 act: 0.1; CYP2C19 inhib: 86.4*; CYP2C9 inh: 84.9*

How did CC(CNS(=O)(=O)c1cc(Cl)ccc1Cl)CN(C)C (stereo not drawn) do in these assays?
Cav32 inh: 0.104; CYP2C9 act: 1; CYP2C19 act: 0.7; CYP2C19 inhib: 30.4; CYP2C9 inh: -3.2

How did Nc1sc(-c2ccccc2)cc1C(=O)O do in these assays?
CYP2C9 act: 0.4; CYP2C19 act: 0.6; CYP2C19 inhib: 37.3; CYP2C9 inh: 64.0*

What do the screens show for `Cn1c(=O)c2c(nc(CN3CCc4ccccc4C3)n2Cc2cccc(Cl)c2)n(C)c1=O`?
Cav32 inh: -4.16*; CYP2C9 act: 0.7; CYP2C19 act: 0.8; CYP2C19 inhib: 18.4; CYP2C9 inh: 32.2

Bioassay records (PubChem BioAssay)
